Pf growth 48h – inhibits P. falciparum growth in the first generation, 48 h; AID 504832; actives 5.9% (n = 310,000); P. falciparum luciferase growth in erythrocytes, 48 h; Potency, µM (titrated, usually from 28.7 µM), inactives show at the top dose activity change, negative = inhibition, usual class: inhibitors; also: % is scaled to controls: 0 for no effect and ±100 for the full control effect
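Firefly luciferase activity from engineered P. falciparum reports growth; inhibitors lower the luminescent signal. Cultures contained 2% hematocrit erythrocytes at 0.1% final parasitemia.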
SARS PLP yeast – SARS-CoV PLP inhibition in yeast | S. cerevisiae expressing SARS-CoV PLpro, growth rescue | Potency, µM (highest dose often 32.9 µM), for the others: at the highest dose activity, positive = growth rescue, actives largely listed as activators | actives 0.19% (n = 330,000) | AID 485353; calls by dose curve; also: 0% is about no effect; nearly all actives have a fitted effect of over 55% in size
AMA1 RON2 block – inhibitors of Plasmodium falciparum AMA1-RON2 interaction | AlphaScreen AMA1-biotinylated RON2 peptide binding | Potency, µM (top dose mostly 58.2 µM), inactives show top-dose activity change, negative = inhibition, actives largely listed as inhibitors | actives 0.2% (n = 360,000) | AID 720542;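 also: 0% = vehicle wells and -100% = peptide control; nearly all actives have a fitted effect of over 45% in size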
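AMA1 (3D7) with his tag at 25 nM final met compounds first, then biotinylated RON2 peptide at 25 nM; detection used donor plus acceptor beads, 10 µg/mL apiece, read by AlphaScreen after 30 min at room temperature.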
Pf growth 96h – P. falciparum growth inhibition at 96 hours. P. falciparum luciferase reporter growth, 96 h. Potency, µM (highest dose often 28.7 µM), inactives show top-dose activity change, negative = inhibition, actives largely listed as inhibitors. actives 6.9% (n = 320,000). AID 504834; also: % is scaled to controls: 0 for no effect and ±100 for the full control effect
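Plates of compound plus infected erythrocytes (2% hematocrit, 0.05% parasitemia final) incubate 96 hours, 37 C, 5% CO2. Detection reagent added; reduced luminescence from the parasites' luciferase reporter flags inhibition.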
NS1 function inh – inhibitors of influenza NS1 protein function; actives 0.4% (n = 270,000); Potency, µM (titrated, usually from 46.1 µM), without a hit: at the top dose activity, positive = more growth; calls by dose curve; also: actives are rising curves; nearly all actives have a fitted effect of over 50% in size
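Recovery from NS1-induced slow growth read by OD600 in budding yeast switched to galactose assay medium (pH 6.0, -URA) at 1:100 dilution. Compound 23 nl per well; the matching strain lacking NS1 serves as control.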
HCV inhibitor – inhibitors of hepatitis C virus infection | actives 3.4% (n = 340,000) | Huh7.5.1 HCVcc-Cre infection, luciferase reporter, 44 h | AID 651820 | Potency, µM (doses to about 41.8 µM), for the others: top-dose activity change, negative = inhibition, most hits filed as inhibitors; also: % is scaled to controls: 0 for no effect and ±100 for the full control effect
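Cells (1,000/well) were plated 4 h before compound, then infected with HCVcc-Cre virus (~0.5 moi). After 44 h further culture, infection was read as luciferase luminescence following a 15 min substrate incubation at room temperature.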
The depositor's hits bear a star; ? = inconclusive; · = no result shown. Most compounds without a hit are left out; they make up all but 12% or so of the library. Unless noted, calls follow the shape of the dose curve; as a rule, active = well fitted curve in the direction sought with a large enough effect; inconclusive = small, poorly fitted or top-dose-only effect, or another doubt; inactive = no such curve, though single readings can be large; an effect the other way counts as inactive or inconclusive. Potency is read from the fitted curve at half-maximal effect.

SMILES	Pf growth 48h	SARS PLP yeast	AMA1 RON2 block	Pf growth 96h	NS1 function inh	HCV inhibitor
COc1ccc(C)cc1N(CC(=O)Nc1ccc(S(=O)(=O)N2CCCC2)cc1)S(C)(=O)=O	-21%	-5%	1%	13%	5%	-2%
Cc1ccc(-n2cc(CNC(C)Cc3cnccn3)c(-c3cccc(C)c3)n2)cc1 (centres undefined)	3.3µM*	0%	-17%	21%	-1%	-11%
COc1ccc(N2C(=NC(=O)C(C)Oc3ccccc3)SC3CS(=O)(=O)CC32)cc1 (centres undefined)	6%	3%	-4%	-27%	0%	20%
S=c1nc(C2CC2)n(-c2ccccc2)[nH]1	-6%	-2%	30%	6%	-4%	4%
O=C(COC(=O)c1cncc(Br)c1)NC1CCCCCC1	3.3µM*	0%	-6%	19%	-2%	-1%
CCOc1ccc(NC(=O)C2CCCN(S(=O)(=O)c3c(C)noc3C)C2)cc1 (centres undefined)	7%	8%	-6%	-28%	7%	-3%
CCCOC(=O)c1ccc(NC(=O)c2cn(CC)c3nc(C)ccc3c2=O)cc1	?	6%	·	6%	-3%	·
COCCCN1CC(=O)N2C(c3cccc(C)c3)c3[nH]c4ccccc4c3C[C@H]2C1=O (some centres undefined)	9.3µM*	1%	0%	?	-5%	16%
Cc1cc(C)n2nc(C(=O)Nc3ccc(S(=O)(=O)N4CCCC4)cc3)nc2n1	128%	1%	10%	2.3µM*	-1%	?
COc1ccc(CCNC(=O)C2CCCN(Cc3nc(-c4ccccc4C)oc3C)C2)cc1OC (centres undefined)	?	2%	-1%	-10%	-12%	?
O=C1c2cccc3cccc(c23)C(=O)N1CC1CCN(CC(O)COc2ccc3ccccc3c2)CC1 (centres undefined)	-4%	-30%	?	1%	-144%	7.9µM*
CC(C)CC(C(=O)NC1CCCCC1)N(Cc1ccccc1)C(=O)c1snc(C(N)=O)c1N (centres undefined)	?	-3%	4%	?	1%	9%
CCc1nnc(SCCSc2nnc(CC)n2N)n1N	28%	-4%	-4%	141%	3%	-17%
COc1ccc(-c2cc(C(F)(F)F)n3nc(C(=O)Nc4cc(C)on4)cc3n2)cc1OC	?	2%	10%	2%	-42%	?
O=C(CSc1nnc(COc2ccc(F)cc2)o1)N1c2ccccc2CCc2ccccc21	4.1µM*	-7%	4%	?	?	·
COc1ccccc1Nc1nc(-c2sc(NC(=O)CC(C)C)nc2C)cs1	?	6%	39%	1.9µM*	?	?
CN(CC(=O)Nc1cccc(F)c1)C(=O)/C=C/c1cn(Cc2ccccc2)nc1-c1cccnc1	?	-1%	1%	10µM*	·	?
Cc1cc(NC(=O)COC(=O)[C@@H]2CCCN2C(=O)c2cccs2)no1	·	·	0%	·	·	11%
COc1ccc(-c2[nH]nc3oc(=O)cc(C)c23)cc1	-15%	·	-13%	8.3µM*	-19%	-4%
COc1ccc(CCNC(=O)c2ccccc2C(=O)NCCc2ccc(OC)cc2)cc1	·	·	-9%	·	·	1%
CCn1cnc2sc(C(=O)N3CCN(c4ccc(OC)cc4)CC3)c(C)c2c1=O	-14%	-7%	-5%	17%	-5%	10%
O=C(NC1CCN(S(=O)(=O)c2ccccc2)CC1)c1ccc(F)cc1	6%	-1%	-4%	?	?	7%
Cc1cc(NC(=O)c2cc3n(n2)C(C(F)(F)F)CC(c2ccco2)N3)n(-c2ccccc2)n1 (centres undefined)	9.3µM*	1%	1%	?	1%	?
CCCCOc1cc(C)nc(NCc2ccccc2)n1	13µM*	?	30%	?	-35%	-9%
Cc1ccc(-c2cn(-c3ccc(SC(F)F)cc3)c3[n+]2CCC3)cc1	0.37µM*	-13%	-7%	?	2%	?
CC(C)C(=O)Nc1ccc(NC(=O)c2cccc3c(Br)cccc23)cc1	15%	0%	-8%	20%	2%	12%
CCC1OC(=O)C(C)[C@@H](O[C@H]2C[C@@](C)(OC)C(O)C(C)O2)C(C)[C@@H](O[C@@H]2OC(C)CC(N(C)C)C2O)[C@@](C)(O)CC(C)C(=O)[C@@H](C)C(O)[C@]1(C)O (some centres undefined)	-14%	·	·	?	·	·
O=C(N=Nc1c(O)n(Cc2ccccc2)c2ccccc12)c1ccc(O)cc1	?	-22%	-7%	12µM*	25%	?

Source: PubChem
